Rows were chosen to be rich in hits. Some 9.3% of all compounds tested hit in one or more screens of this group.
M1 antag = blocks the rat M1 muscarinic receptor response to acetylcholine; CHO-M1 cells, Fluo-4 calcium, ACh EC80 antagonist mode; stronger effect = lower value; B-score at 10 µM; 64,000 compounds, 3.4% hits;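 active means calcium fluorescence response, raw or row-and-column corrected B-score, differing from the plate sample mean either way at a set confidence level, mostly lower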
Target sequence (P08482 whole entry, looked up): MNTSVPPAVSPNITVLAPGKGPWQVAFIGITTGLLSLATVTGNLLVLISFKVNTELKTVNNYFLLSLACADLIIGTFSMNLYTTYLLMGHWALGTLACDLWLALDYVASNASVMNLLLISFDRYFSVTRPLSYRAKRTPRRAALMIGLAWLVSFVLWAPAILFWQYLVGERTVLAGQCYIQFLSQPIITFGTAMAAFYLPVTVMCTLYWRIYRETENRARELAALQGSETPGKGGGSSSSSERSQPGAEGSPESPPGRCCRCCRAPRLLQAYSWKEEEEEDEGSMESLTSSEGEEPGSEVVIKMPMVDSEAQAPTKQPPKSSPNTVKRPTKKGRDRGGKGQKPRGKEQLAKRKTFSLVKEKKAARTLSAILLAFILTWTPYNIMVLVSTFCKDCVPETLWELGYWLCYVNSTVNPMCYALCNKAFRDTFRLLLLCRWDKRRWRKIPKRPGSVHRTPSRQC
A340 absorber = compound absorbs light at 340 nm. compound absorbance at 340 nm, fold over control. fold change at 10 µM. 65,000 tested, under 10 active. AID 708;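 active means at 10 µM dose, initial 340 nm absorbance at least 2 fold that of control wells; inactive means change under 2 fold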;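 further: initial absorbance extrapolated from kinetic A340 decline of NADH oxidation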
NADH coupling = blocks coupling enzymes of NAD/NADH assays; 65,000 compounds, 0.02% hits; IC50, µM (doses to about 10 µM); coupled PK/LDH NADH assays, four targets; AID 774;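 active means single-dose screening hits from any of four coupled enzyme assays that gave an IC50 when retested across doses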;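 further: the DPM-DC format reads NADH fluorescence rather than 340 nm absorbance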
Autofluor 339 = intrinsic fluorescence of library compounds, ex339/em460 – biochemical, MLSMR library, data from DPM-DC assay, artefact control, profiling panel; compound autofluorescence, ex339/em460 nm, NADH buffer; stronger effect = higher value; 1 = no-compound wells, NADH background; fluorescence fold increase at 10 µM; 65,000 compounds, 5.5% hits;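 active means at 10 µM, mean starting fluorescence two-fold or more over control wells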;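 further: signal is the first read of a kinetic run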
Htt clearance = mutant huntingtin protein clearance; HeLa Exon1htt(103Q)mCFP, aggregate imaging; zero = plate's median compound well; 47,000 compounds, 0.42% hits; inhibition, % at 1.5 µM;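 active means inhibition of aggregate fluorescence above about 70%, also judged a hit by eye on the cell image, limit read from the data, passing the limit was not always enough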;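 further: cells exposed to compound for three days before fixation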
M1 agonist = agonists of M1 muscarinic receptor; CHO-M1 cells, Fluo-4 calcium fluorescence, agonist mode; stronger effect = higher value; AID 626; B-score at 10 µM; 64,000 compounds, 3% hits;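 active means fluorescence rise, raw or as B-score row- and column-corrected plate score, outside the 99.7% band of its plate's samples, either direction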
M1 antag conf = M1 muscarinic receptor (rat) antagonism, confirmed. shares compounds with M1 antag. CHO-M1 cells, Fluo-4 calcium, ACh EC80 antagonism; stronger effect = lower value. calcium response (max-min fluorescence) at 10 µM. 1,700 compounds, 43% hits. AID 677;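 active means calcium response below the same-plate mean of wells given acetylcholine alone at its 80%-effect dose, minus 3 SD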
mGluR4 antag = acts on human mGluR4 in M1 antagonist selectivity test. shares compounds with M1 antag. CHO-mGluR4 calcium flux, Fluo-4 fluorescence, glutamate EC80; stronger effect = lower value. fluorescence response (max-min) at 10 µM. 1,700 compounds, 0.9% hits. AID 678;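 active means fluorescence response below the plate's average for near-maximal glutamate wells, less 3 SD of those wells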;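 further: raw unnormalized fluorescence span taken in the window right after glutamate addition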
Large screens that a line does not name were inactive (follow-up assays come after a bar, where shown).

O=C(CSc1ncn[nH]1)NCCCc1ccccc1	none (no result: M1 antag, M1 agonist)
CCN(Cc1ccccc1)C(=O)CSc1nc(C)cc(C)c1C#N	M1 antag -2.37 (no result: Htt clearance) | M1 antag conf inactive | mGluR4 antag inactive
CC(=O)OC(Cn1ccnc1)c1ccccc1 (configuration not stated)	none (no result: Htt clearance)
Cc1noc(C)c1C(=O)NCCCN1CCCC1=O	none (no result: Htt clearance)
COc1cccc(Nc2ncnc3ccccc23)c1	none (no result: M1 antag, A340 absorber, NADH coupling, Autofluor 339, M1 agonist)
Cc1ccc(-c2nc3ccccc3o2)cc1NC(=O)c1ccc2c(c1)OCO2	none
CCN1CCN(C(c2cccs2)C(C)NC(=O)c2cccnc2)CC1 (configuration not stated)	M1 antag -1.4 (no result: Htt clearance) | M1 antag conf 578 | mGluR4 antag inactive
Nn1c(-c2ccccn2)nnc1-c1ccccn1	M1 antag -3.09 | M1 antag conf inactive | mGluR4 antag inactive
CCCCOc1cccc(C(=O)Nc2ccc(N3CCN(CC)CC3)cc2)c1	M1 antag -16 (no result: Htt clearance) | M1 antag conf 36 | mGluR4 antag inactive
Cc1ccc(C(=O)CC2(O)C(=O)N(C)c3ccc(Br)cc32)c(C)c1 (configuration not stated)	M1 antag -2.2 | M1 antag conf inactive | mGluR4 antag inactive
COc1ccc(C(=O)Nc2nnc(Cc3cccs3)s2)cc1OC	M1 antag -17.4 (no result: Htt clearance) | M1 antag conf inactive | mGluR4 antag inactive
CCN(CC)CCOC(=O)c1c(C)oc2ccc(O)cc12	M1 antag -3.31 | M1 antag conf 296 | mGluR4 antag inactive
Cc1nnc(Sc2nc3c(c(=O)[nH]c(=O)n3C)n2Cc2ccccc2Cl)s1	none (no result: Htt clearance)
Cc1cc(C)n(C(=O)c2cc3ccccc3c(=O)o2)n1	M1 antag -5.13 | M1 antag conf inactive | mGluR4 antag inactive
O=C(Nc1cccc(F)c1)c1cccc(S(=O)(=O)N2CCOCC2)c1	none
COC(=O)c1cc(Br)c(=O)n(-c2cc(C)on2)c1	none
O=C(c1ccco1)N1CCN(S(=O)(=O)c2ccc3c(c2)CCN3C(=O)C2CC2)CC1	M1 antag -2.4 | M1 antag conf inactive | mGluR4 antag inactive
CCN1CCN(c2ccc(NC(=O)c3ccc4c(c3)OCO4)cc2)CC1	M1 antag -3 | M1 antag conf 398 | mGluR4 antag inactive
Cc1ccc(Nc2nc(CSc3nnnn3C)cs2)cc1	M1 antag -4.78 | M1 antag conf inactive | mGluR4 antag inactive
COCCCn1c(=S)[nH]c2ccc(N3CCOCC3)cc2c1=O	M1 antag -11, Autofluor 339 3.8 (no result: Htt clearance) | M1 antag conf inactive | mGluR4 antag inactive
CCn1cc(C2=NOC(C(=O)Nc3cc(C)nn3-c3ccccc3)C2)c(C)n1 (configuration not stated)	none (no result: Htt clearance)
CSc1nc(N)nc(SCC(=O)OC(C)C)c1C#N	none
Cc1nnc2sc(-c3cc4ccccc4o3)nn12	none (no result: M1 antag, Htt clearance, M1 agonist)
Cc1ccc(OCC(=O)Nc2ccc(O)c(-c3nc4ccccc4o3)c2)cc1	none
CCCc1[nH]nc2c1C(c1ccncc1)C(C#N)=C(N)O2 (configuration not stated)	M1 antag -3.71 | M1 antag conf inactive | mGluR4 antag inactive
COc1ccc(-n2c(COc3ccccc3)nnc2SCc2ccc(C#N)cc2)cc1	M1 antag -3.3 | M1 antag conf inactive | mGluR4 antag inactive
Cc1cc(OCCCCCNCCO)cc(C)c1Cl	M1 antag -3.8 (no result: Htt clearance) | M1 antag conf inactive | mGluR4 antag inactive
COc1ccccc1N1CCN(C(=O)c2nn(-c3ccccc3OC)c(=O)c3ccccc23)CC1	none (no result: Htt clearance)
CC(C)(C)c1[nH]nc2c1C(c1cccnc1)C(C#N)=C(N)O2 (configuration not stated)	M1 antag -4.08 | M1 antag conf inactive | mGluR4 antag 163
OC(CN1CCCCC1)CN(c1ccccc1)c1ccccc1 (configuration not stated)	M1 antag -22 | M1 antag conf 78 | mGluR4 antag inactive

Screening data from PubChem.
